Data reported in PubChem BioAssay AID1159580 (chemical genetic matrix, 2015).
In all, about 5,500 compounds went through this assay and about 2,000 (36%) were called active. Inconclusive results (about 18%) are left out. Rule as the data show it: active = normalized growth mostly below about 0.91 (no sharp cut-off); inconclusive = no clear call, values can overlap the other calls; inactive = mostly above about 0.92. Some of the results follow.

Test: chemical genetic growth profiling, strain panel (AID 1159580);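 also: tested at 20 µM; growth read once vehicle control cultures reached saturation at 30 °C; 1 = growth at the plate median or of vehicle wells; lower values mean less growth of the strain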
Details: growth OD

Measured: normalized growth

CC1CC2C3CC(F)C4=CC(=O)C=CC4(C)C3(F)C(O)CC2(C)C1(O)C(=O)CO (centres undefined)
inactive: S. cerevisiae deletion strains, locus YJR043C, strain POL32, active compounds read low 1.08 | S. cerevisiae deletion strains, locus YJR075W, strain HOC1, active compounds read low 1.02 | S. cerevisiae deletion strains, locus YKL009W, strain mrt4, active compounds read low 1.01 | S. cerevisiae deletion strains, locus YKL068W, active compounds read low 1.01 | S. cerevisiae deletion strains, locus YKL085W, strain MDH1 (second series), active compounds read low 1.01 | S. cerevisiae deletion strains, locus YKL085W, strain MDH1, active compounds read low 1.01 | S. cerevisiae deletion strains, locus YKL160W, strain elf1, active compounds read low 0.984 | S. cerevisiae deletion strains, locus YKL190W, strain CNB1, active compounds read low 1.02 | S. cerevisiae deletion strains, locus YKR001C, strain vps1, active compounds read low 1.03 | S. cerevisiae deletion strains, locus YKR026C, strain gcn3, active compounds read low 0.998 | S. cerevisiae deletion strains, locus YKR091W, strain srl3, active compounds read low 1 | S. cerevisiae deletion strains, locus YLL001W, strain dnm1, active compounds read low 0.984 | S. cerevisiae deletion strains, locus YLL026W, active compounds read low 0.997 | S. cerevisiae deletion strains, locus YLL041C, strain sdh2, active compounds read low 0.999 | S. cerevisiae deletion strains, locus YLR027C, strain aat2, active compounds read low 0.997 | S. cerevisiae deletion strains, locus YLR039C, strain RIC1, active compounds read low 1.08 | S. cerevisiae deletion strains, locus YLR058C, strain SHM2, active compounds read low 1.02 | S. cerevisiae deletion strains, locus YLR102C, strain apc9, active compounds read low 1.02 | S. cerevisiae deletion strains, locus YLR221C, strain rsa3, active compounds read low 0.985 | S. cerevisiae deletion strains, locus YLR258W, strain gsy2, active compounds read low 0.995 | S. cerevisiae deletion strains, locus YLR262C, strain YPT6 (second series), active compounds read low 0.984 | S. cerevisiae deletion strains, locus YLR262C, strain YPT6, active compounds read low 1.08 | S. cerevisiae deletion strains, locus YLR268W, strain sec22, active compounds read low 1.02 | S. cerevisiae deletion strains, locus YLR320W, strain mms22, active compounds read low 0.993 | S. cerevisiae deletion strains, locus YLR330W, strain CHS5, active compounds read low 1.02 | S. cerevisiae deletion strains, locus YLR342W, strain FKS1 (second series), active compounds read low 1.1 | S. cerevisiae deletion strains, locus YLR342W, strain FKS1, active compounds read low 0.991 | S. cerevisiae deletion strains, locus YLR357W, strain rsc2, active compounds read low 1.01 | S. cerevisiae deletion strains, locus YLR370C, strain arc18, active compounds read low 1 | S. cerevisiae deletion strains, locus YLR371W, strain rom2, active compounds read low 1.01 | S. cerevisiae deletion strains, locus YLR384C, strain iki3, active compounds read low 0.986 | S. cerevisiae deletion strains, locus YLR418C, strain cdc73, active compounds read low 1 | S. cerevisiae deletion strains, locus YML016C, strain PPZ1, active compounds read low 1.02 | S. cerevisiae deletion strains, locus YML032C, strain rad52, active compounds read low 1.05 | S. cerevisiae deletion strains, locus YML120C, strain ndi1, active compounds read low 1 | S. cerevisiae deletion strains, locus YML124C, strain tub3, active compounds read low 1.02 | S. cerevisiae deletion strains, locus YMR058W, strain fet3, active compounds read low 1.01 | S. cerevisiae deletion strains, locus YMR078C, strain ctf18, active compounds read low 1.02 | S. cerevisiae deletion strains, locus YMR125W, strain sto1, active compounds read low 0.986 | S. cerevisiae deletion strains, locus YMR129W, active compounds read low 1 | S. cerevisiae deletion strains, locus YMR205C, strain PFK2, active compounds read low 0.984 | S. cerevisiae deletion strains, locus YMR223W, strain ubp8, active compounds read low 1.04 | S. cerevisiae deletion strains, locus YMR231W, strain pep5, active compounds read low 0.995 | S. cerevisiae deletion strains, locus YMR263W, strain SAP30, active compounds read low 1.04 | S. cerevisiae deletion strains, locus YMR307W, strain GAS1, active compounds read low 1.09 | S. cerevisiae deletion strains, locus YNL067W, strain RPL9B, active compounds read low 1.03 | S. cerevisiae deletion strains, locus YNL071W, strain lat1, active compounds read low 0.999 | S. cerevisiae deletion strains, locus YNL128W, strain TEP1, active compounds read low 1.01 | S. cerevisiae deletion strains, locus YNL153C, strain GIM3, active compounds read low 1.03 | S. cerevisiae deletion strains, locus YNL209W, strain ssb2, active compounds read low 0.996 | S. cerevisiae deletion strains, locus YNL233W, strain BNI4, active compounds read low 1.02 | S. cerevisiae deletion strains, locus YNL248C, strain rpa49, active compounds read low 1.01 | S. cerevisiae deletion strains, locus YNL250W, strain rad50, active compounds read low 1.04 | S. cerevisiae deletion strains, locus YNL271C, strain bni1, active compounds read low 1.03 | S. cerevisiae deletion strains, locus YNL298W, strain CLA4, active compounds read low 1.03 | S. cerevisiae deletion strains, locus YNL307C, strain MCK1, active compounds read low 1.05 | S. cerevisiae deletion strains, locus YNL322C, strain KRE1 (second series), active compounds read low 0.974 | S. cerevisiae deletion strains, locus YNL322C, strain KRE1, active compounds read low 1.02 | S. cerevisiae deletion strains, locus YNR049C, strain mso1, active compounds read low 0.992 | S. cerevisiae deletion strains, locus YNR052C, strain pop2, active compounds read low 1.03 | S. cerevisiae deletion strains, locus YOL006C, strain TOP1, active compounds read low 1.06 | S. cerevisiae deletion strains, locus YOL012C, strain htz1 0.779 | S. cerevisiae deletion strains, locus YOL147C, strain pex11, active compounds read low 1.02 | S. cerevisiae deletion strains, locus YOR001W, strain rrp6, active compounds read low 1.03 | S. cerevisiae deletion strains, locus YOR061W, strain CKA2, active compounds read low 1.02 | S. cerevisiae deletion strains, locus YOR069W, strain VPS5, active compounds read low 1.01 | S. cerevisiae deletion strains, locus YOR070C, strain gyp1, active compounds read low 1 | S. cerevisiae deletion strains, locus YOR080W, strain dia2, active compounds read low 0.995 | S. cerevisiae deletion strains, locus YOR083W, strain WHI5, active compounds read low 0.965 | S. cerevisiae deletion strains, locus YOR106W, strain vam3, active compounds read low 0.97 | S. cerevisiae deletion strains, locus YOR136W, strain idh2, active compounds read low 1.03 | S. cerevisiae deletion strains, locus YOR144C, strain elg1, active compounds read low 1.02 | S. cerevisiae deletion strains, locus YOR184W, strain ser1, active compounds read low 1.08 | S. cerevisiae deletion strains, locus YOR265W, strain rbl2, active compounds read low 1.01 | S. cerevisiae deletion strains, locus YOR270C, strain vph1, active compounds read low 0.928 | S. cerevisiae deletion strains, locus YOR290C, strain snf2, active compounds read low 0.988 | S. cerevisiae deletion strains, locus YOR316C, strain cot1, active compounds read low 1.03 | S. cerevisiae deletion strains, locus YPL051W, strain arl3, active compounds read low 0.989 | S. cerevisiae deletion strains, locus YPL055C, strain LGE1, active compounds read low 1.09 | S. cerevisiae deletion strains, locus YPL078C, strain atp4, active compounds read low 1.03 | S. cerevisiae deletion strains, locus YPL106C, strain sse1, active compounds read low 0.957 | S. cerevisiae deletion strains, locus YPL240C, strain hsp82, active compounds read low 1 | S. cerevisiae deletion strains, locus YPL241C, strain CIN2, active compounds read low 1.02 | S. cerevisiae deletion strains, locus YPR119W, strain clb2, active compounds read low 1.01 | S. cerevisiae deletion strains, locus YPR141C, strain kar3, active compounds read low 1.02 | S. cerevisiae deletion strains, locus YPR163C, strain tif3, active compounds read low 1.04 | S. cerevisiae deletion strains, locus YPR167C, strain met16, active compounds read low 1.01 | S. cerevisiae deletion strains, strain wtn01, active compounds read low 1.02 | S. cerevisiae strains, strain wild type, active compounds read low 1.03
